Compounds with a hit are over-represented: about 4% of the library has one in this group of screens.
GRP78 ERSR act – induces the endoplasmic reticulum stress response in human glioma cells | U87-MG GRP78 promoter luciferase reporter, 16 h | Potency, µM, without a hit: top-dose activation, usual class: activators | 420,000 compounds, 0.02% hits; active = well fitted activation curve with a large enough effect; also: potency is read from the fitted curve at half-maximal effect; series mostly up to about 76 µM; % of control where 0% means no effect; nearly all actives have a fitted effect of over 35% in size
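ERSR induction read as luciferase luminescence (Bright-Glo, 10 min at room temperature) in stably transfected human U87-MG glioma cells exposed to compounds for 16 h, using GRP78 as sensor.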
D1 PAM – enhances dopamine response at the human D1 receptor | P21728 | potentiation, % at 10 µM | HEK293 TREx D1 cells, calcium flux, dopamine EC20 potentiation | 360,000 compounds, 0.036% hits; in the data active = potentiation above about 30%; also: 0% is about no effect
Target sequence (P21728 whole entry, looked up): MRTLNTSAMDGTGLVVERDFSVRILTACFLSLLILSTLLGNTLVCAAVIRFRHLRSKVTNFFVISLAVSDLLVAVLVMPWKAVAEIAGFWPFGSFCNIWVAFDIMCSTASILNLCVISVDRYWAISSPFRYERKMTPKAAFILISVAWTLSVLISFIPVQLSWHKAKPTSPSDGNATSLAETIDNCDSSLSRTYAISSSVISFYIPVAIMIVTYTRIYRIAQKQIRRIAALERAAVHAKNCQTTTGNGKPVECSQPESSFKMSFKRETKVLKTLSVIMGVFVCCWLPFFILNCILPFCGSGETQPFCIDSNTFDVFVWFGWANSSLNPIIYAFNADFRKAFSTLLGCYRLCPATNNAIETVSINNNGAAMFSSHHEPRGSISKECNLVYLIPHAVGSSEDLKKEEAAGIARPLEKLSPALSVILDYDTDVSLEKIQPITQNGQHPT
TRHR enhancer – allosteric enhancers of human TRH receptor; enhancement, % at 2 µM; AID 493056; 360,000 compounds, 0.66% hits; TRHR cells, fluo-8 calcium fluorescence, EC20 TRH enhancement; P34981; in the data active = enhancement above about 30%; also: 0% is about no effect
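Enhancer read-out: after compound pinning and an initial kinetic agonist-mode read, an EC20 of TRH (10 nM final) was injected and fluo-8 calcium signal (Ex 480/Em 530) followed at 1 s/cycle for 100 cycles in TRHR-expressing cells.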
TRHR agonist – activates the human TRH receptor. TRHR cells, calcium flux fluo-8, FDSS agonist mode. P34981. AID 493084. activation, % at 2 µM. 360,000 compounds, 0.18% hits; also: 0% is about no effect
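TRHR-expressing cells, plated overnight in medium with 10% serum, were loaded with fluo-8 calcium dye at room temperature. After a 10 s baseline, library compound was pin-added and calcium release was recorded kinetically (ex 480/em 530) as agonist response.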
D1 agonist – activates the human D1 dopamine receptor; P21728; HEK293 T-REx D1 cells, calcium flux, agonist mode; activation, % at 2 µM; 360,000 compounds, 1% hits; AID 504660; also: 0% is about no effect
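Tetracycline-induced HEK293 TREx D1 cells, force-coupled to calcium signalling, were dye-loaded with a no-wash calcium kit. Compound was pin-added after a 10 s baseline. Fluorescence was read kinetically at 1 cycle/s for 180 s, with calcium rises flagged as agonism.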
D1 antag – blocks dopamine activation of the human D1 receptor. activity change, negative = inhibition, % at 10 µM. P21728. 360,000 compounds, 3.2% hits. HEK293 TREx D1 cells, calcium flux, dopamine EC80; stronger effect = lower value. AID 504652; in the data active = activity change below about -30%; also: % is scaled to controls: 0 for no effect and ±100 for the full control effect
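Tetracycline-induced HEK293 Trex D1 cells, force-coupled to calcium, dye-loaded; compounds added and read 180 s, then EC80 dopamine added and calcium flux tracked kinetically another 180 s.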
Starred values were filed as active, the others as inactive; ? = inconclusive; . = not tested or not shown. Rule as the data show it, unless noted: active = activation above about 30%; inactive = the rest.

SMILES	GRP78 ERSR act	D1 PAM	TRHR enhancer	TRHR agonist	D1 agonist	D1 antag
COc1ccc(OC)c(CN2CCN(Cc3cccc4ccccc34)CC2)c1	-5%	-15	4	0	2	-67*
CCCCc1cc(=O)oc2cc(C)cc(O)c12	3%	-9	-7	5	18	-35*
CN(C)c1ccc(/C=N/NC(=O)c2ccco2)cc1	-11%	-1	-4	0	2	-9
O=C(NCCCN1CCN(c2ccccc2)CC1)c1ccc2nc(Cc3ccccc3)oc2c1	-1%	-3	-6	0	32*	-60*
CCCCCn1c(=N)n(CC(O)COc2ccccc2OC)c2ccccc21 (configuration not stated)	-5%	-3	3	1	26	-1
CN(Cc1ccco1)c1nc(-c2ccccc2Cl)nc2ccccc12	-2%	.	.	.	.	.
CCOC(=O)C1CCN(S(=O)(=O)c2cc(-c3onc(C)c3C)ccc2C)CC1	-3%	-4	10	0	2	-36*
Cc1cc(OCC(=O)NCc2cccnc2)c2c(C)c(C)c(=O)oc2c1	-1%	0	4	0	2	-6
Cn1c(=O)c2[nH]c(Cc3ccsc3)nc2n(C)c1=O	-4%	.	.	.	.	.
Cc1ccc(SCCNS(=O)(=O)c2ccc3c(c2)OCCO3)cc1	-6%	-8	-2	0	10	-33*
CC1(c2ccc(OC(F)F)cc2)NC(=O)N(CC(=O)Nc2ccccc2)C1=O (configuration not stated)	?	2	-8	9	59*	-59*
Clc1ccc(-c2nnnn2-c2ccc(Cl)cc2)cc1	0%	-17	3	-1	1	-9
CC1CCCN(C(=O)C2CCN(CC3CC=CCC3)CC2)C1 (configuration not stated)	-5%	-3	6	0	3	3
CCOC(=O)c1c(NC(=O)CSc2nnc(CNc3ccc(F)cc3)o2)sc(C)c1C	-6%	0	-6	1	1	-2
c1ccc(Cc2noc(CN3CCCN(C4Cc5ccccc5C4)CC3)n2)cc1	-1%	-3	-6	-1	-1	0
Cc1ccc(Cn2nc(C)c(NC(=O)CSc3nc4c(c(C(F)(F)F)n3)CCc3ccccc3-4)c2C)cc1	-4%	-11	0	0	0	-86*
CCOC(=O)C1CCN(C(=O)COC(=O)c2oc3ccc(OC)cc3c2C)CC1	0%	1	-1	0	1	4
COc1ccc(Cn2c(SCc3ccc(C(=O)NC4CCCC4)cc3)nc3ccncc32)cc1	3%	-3	-2	-1	5	-31*
CC(C)CC(NC(=O)c1ccc(Cl)cc1)C(=O)O (configuration not stated)	-2%	-4	33*	0	4	2
CCC(C)NC(=O)c1cc(CC(C)C)on1 (configuration not stated)	-1%	1	4	0	2	-30*
O=C(Nc1cccc(F)c1)c1c(F)c(F)c(F)c(F)c1F	-6%	-5	-6	-3	18	-36*
CCCC(=O)NCc1ccc2c(c1)cc(C)n2C	-2%	-3	8	0	3	-2
COc1ccc(C(=O)NCC(c2ccc(N(C)C)cc2)N2CCCC2)cc1 (configuration not stated)	-3%	0	-7	0	4	-5
COc1ccccc1N=C1NC(=O)/C(=C/c2ccc(N(C)C)cc2)S1	7%	-7	0	22	108*	-22
c1ccc(CCn2cnc3ccccc32)cc1	5%	5	-1	0	4	-1
O=C(CCCN1C(=O)c2ccccc2C1=O)Nc1ccc(Br)cn1	-4%	1	4	0	0	-13

Compound activity (PubChem BioAssay)
